According to the supplement of paper PMC11732987, “Enantioselective OTUD7B fragment discovery through chemoproteomics screening and high-throughput optimisation” (Communications Chemistry, 2025):

How the values were obtained:
Assay in all cases: log2 ratio of Biotin-Ahx-Ub-VS probe labelling (fragment/DMSO); higher = less target engagement (more negative = stronger competition), active = hit call of the paper (q ≤ 0.05, log2 ratio ≤ -1)
Conditions in all cases: compound concentration: 200 uM; treatment time: 3 h
[1] = biological target: USP34 (UniProt Q70CQ2)
In short: (§1)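 Triplicate samples of HEK293T lysate, 495 µg each, received fragment at 200 µM or vehicle for 3 h, followed by Biotin-Ahx-Ub-VS (0.5 µM final) for 1 h. After NeutrAvidin enrichment of labelled DUBs and LysC/trypsin digestion, peptides were run by diaPASEF LC-MS/MS. The values are average log2 fragment/vehicle ratios from global-median-normalised Spectronaut label-free quantities, tested by unpaired t-test on proteins having ≥2 unique peptides.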

[2] = biological target: T1, USP36 (UniProt Q9P275)
T1 sequence (whole entry): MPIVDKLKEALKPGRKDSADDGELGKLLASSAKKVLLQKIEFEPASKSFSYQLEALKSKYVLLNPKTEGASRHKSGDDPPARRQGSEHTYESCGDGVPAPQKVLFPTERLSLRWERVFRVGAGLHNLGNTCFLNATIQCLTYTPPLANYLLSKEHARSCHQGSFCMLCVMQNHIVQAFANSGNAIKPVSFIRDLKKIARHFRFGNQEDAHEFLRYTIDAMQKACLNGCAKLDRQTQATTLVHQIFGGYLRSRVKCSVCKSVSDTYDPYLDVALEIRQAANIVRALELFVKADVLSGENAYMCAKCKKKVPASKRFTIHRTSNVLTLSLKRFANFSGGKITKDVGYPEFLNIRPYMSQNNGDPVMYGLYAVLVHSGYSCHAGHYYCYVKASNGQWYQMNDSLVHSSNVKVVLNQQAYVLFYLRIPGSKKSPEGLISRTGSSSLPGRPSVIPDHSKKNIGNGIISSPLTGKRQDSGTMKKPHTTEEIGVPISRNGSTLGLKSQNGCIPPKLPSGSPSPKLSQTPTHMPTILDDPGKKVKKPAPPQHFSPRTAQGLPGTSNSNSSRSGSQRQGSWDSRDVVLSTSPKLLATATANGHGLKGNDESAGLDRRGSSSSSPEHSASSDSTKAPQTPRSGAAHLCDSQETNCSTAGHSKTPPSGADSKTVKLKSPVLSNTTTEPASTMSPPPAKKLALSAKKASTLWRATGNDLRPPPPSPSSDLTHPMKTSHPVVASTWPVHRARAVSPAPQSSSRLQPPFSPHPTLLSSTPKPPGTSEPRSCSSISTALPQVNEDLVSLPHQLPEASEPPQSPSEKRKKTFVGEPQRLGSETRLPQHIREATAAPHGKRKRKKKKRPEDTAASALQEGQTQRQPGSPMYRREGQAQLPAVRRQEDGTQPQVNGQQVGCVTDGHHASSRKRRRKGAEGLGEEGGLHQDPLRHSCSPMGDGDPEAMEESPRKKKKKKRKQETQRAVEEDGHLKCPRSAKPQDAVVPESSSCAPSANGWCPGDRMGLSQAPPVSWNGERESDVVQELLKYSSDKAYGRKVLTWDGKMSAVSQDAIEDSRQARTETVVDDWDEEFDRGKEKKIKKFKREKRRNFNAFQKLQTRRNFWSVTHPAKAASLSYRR
In short: as §1

[3] = biological target: T2, USP38 (UniProt Q8NB14)
T2 sequence (whole entry): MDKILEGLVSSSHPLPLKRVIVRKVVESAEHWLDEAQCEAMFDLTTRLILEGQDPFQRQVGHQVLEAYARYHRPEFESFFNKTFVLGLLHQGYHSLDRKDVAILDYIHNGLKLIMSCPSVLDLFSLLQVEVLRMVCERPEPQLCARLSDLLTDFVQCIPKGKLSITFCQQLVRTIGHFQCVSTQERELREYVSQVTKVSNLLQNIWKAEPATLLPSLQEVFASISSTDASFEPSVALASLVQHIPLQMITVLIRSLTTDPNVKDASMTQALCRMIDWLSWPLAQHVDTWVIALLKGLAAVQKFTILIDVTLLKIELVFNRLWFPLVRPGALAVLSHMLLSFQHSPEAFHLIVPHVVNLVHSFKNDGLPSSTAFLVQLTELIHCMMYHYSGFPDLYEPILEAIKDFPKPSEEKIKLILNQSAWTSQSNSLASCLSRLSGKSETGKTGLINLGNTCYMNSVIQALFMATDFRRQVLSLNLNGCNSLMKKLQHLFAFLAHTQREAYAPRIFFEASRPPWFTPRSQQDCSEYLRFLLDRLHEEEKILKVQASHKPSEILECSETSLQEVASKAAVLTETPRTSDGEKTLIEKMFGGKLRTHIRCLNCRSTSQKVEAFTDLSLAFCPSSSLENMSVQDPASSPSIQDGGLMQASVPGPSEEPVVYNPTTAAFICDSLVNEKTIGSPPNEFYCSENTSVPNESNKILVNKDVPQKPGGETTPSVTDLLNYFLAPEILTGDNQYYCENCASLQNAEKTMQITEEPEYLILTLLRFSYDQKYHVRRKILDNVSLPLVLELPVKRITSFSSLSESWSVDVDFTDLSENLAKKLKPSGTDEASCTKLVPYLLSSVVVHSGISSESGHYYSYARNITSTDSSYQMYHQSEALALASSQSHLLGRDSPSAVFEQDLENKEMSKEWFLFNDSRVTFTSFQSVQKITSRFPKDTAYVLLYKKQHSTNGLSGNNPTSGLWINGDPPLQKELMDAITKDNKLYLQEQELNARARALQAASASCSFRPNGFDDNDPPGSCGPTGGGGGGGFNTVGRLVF
In short: as §1

[4] = biological target: T3, USP39 (UniProt Q53GS9)
T3 sequence (whole entry): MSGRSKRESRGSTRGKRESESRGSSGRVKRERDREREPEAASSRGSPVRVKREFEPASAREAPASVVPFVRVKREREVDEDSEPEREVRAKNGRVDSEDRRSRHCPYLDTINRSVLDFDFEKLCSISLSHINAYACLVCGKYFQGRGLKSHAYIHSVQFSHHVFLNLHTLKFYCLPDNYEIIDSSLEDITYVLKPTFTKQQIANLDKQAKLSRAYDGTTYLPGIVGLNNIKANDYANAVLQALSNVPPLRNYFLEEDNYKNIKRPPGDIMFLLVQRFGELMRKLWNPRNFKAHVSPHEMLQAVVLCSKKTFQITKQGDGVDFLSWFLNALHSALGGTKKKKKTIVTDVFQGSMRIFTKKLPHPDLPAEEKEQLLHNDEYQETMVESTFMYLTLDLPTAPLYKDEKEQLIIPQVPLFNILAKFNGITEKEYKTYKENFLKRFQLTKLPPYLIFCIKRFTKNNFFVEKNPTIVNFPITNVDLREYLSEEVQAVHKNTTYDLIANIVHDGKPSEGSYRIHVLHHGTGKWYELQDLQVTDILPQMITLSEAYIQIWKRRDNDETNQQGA
In short: as §1

[5] = biological target: T4, USP4 (UniProt Q13107)
T4 sequence (whole entry): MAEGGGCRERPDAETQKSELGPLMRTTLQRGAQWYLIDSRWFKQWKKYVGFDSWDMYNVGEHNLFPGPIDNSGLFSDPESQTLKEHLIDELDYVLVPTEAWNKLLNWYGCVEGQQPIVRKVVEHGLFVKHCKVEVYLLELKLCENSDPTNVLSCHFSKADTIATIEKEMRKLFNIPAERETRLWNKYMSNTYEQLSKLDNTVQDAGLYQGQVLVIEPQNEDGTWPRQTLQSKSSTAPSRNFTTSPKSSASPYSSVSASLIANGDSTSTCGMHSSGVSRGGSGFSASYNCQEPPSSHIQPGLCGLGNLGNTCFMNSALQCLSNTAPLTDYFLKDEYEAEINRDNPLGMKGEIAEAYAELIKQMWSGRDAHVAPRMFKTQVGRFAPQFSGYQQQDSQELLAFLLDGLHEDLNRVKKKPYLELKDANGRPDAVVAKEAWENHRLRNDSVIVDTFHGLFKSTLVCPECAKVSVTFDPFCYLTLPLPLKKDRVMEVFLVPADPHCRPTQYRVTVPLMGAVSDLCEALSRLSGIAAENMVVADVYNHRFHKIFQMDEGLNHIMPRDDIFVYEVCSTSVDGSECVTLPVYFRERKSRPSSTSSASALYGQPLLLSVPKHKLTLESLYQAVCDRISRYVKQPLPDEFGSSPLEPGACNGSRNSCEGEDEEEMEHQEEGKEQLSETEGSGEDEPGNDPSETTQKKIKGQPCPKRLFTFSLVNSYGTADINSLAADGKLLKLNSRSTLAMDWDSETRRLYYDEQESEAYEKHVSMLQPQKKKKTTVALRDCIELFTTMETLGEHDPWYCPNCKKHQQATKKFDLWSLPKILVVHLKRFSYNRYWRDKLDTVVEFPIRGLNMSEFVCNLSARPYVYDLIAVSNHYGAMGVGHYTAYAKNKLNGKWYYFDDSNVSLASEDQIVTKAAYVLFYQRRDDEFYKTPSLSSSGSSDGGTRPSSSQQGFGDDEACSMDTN
In short: as §1

Measured: log2 ratio of Biotin-Ahx-Ub-VS probe labelling

Chain of USP34 (Q70CQ2 whole entry, the tested form may be a part): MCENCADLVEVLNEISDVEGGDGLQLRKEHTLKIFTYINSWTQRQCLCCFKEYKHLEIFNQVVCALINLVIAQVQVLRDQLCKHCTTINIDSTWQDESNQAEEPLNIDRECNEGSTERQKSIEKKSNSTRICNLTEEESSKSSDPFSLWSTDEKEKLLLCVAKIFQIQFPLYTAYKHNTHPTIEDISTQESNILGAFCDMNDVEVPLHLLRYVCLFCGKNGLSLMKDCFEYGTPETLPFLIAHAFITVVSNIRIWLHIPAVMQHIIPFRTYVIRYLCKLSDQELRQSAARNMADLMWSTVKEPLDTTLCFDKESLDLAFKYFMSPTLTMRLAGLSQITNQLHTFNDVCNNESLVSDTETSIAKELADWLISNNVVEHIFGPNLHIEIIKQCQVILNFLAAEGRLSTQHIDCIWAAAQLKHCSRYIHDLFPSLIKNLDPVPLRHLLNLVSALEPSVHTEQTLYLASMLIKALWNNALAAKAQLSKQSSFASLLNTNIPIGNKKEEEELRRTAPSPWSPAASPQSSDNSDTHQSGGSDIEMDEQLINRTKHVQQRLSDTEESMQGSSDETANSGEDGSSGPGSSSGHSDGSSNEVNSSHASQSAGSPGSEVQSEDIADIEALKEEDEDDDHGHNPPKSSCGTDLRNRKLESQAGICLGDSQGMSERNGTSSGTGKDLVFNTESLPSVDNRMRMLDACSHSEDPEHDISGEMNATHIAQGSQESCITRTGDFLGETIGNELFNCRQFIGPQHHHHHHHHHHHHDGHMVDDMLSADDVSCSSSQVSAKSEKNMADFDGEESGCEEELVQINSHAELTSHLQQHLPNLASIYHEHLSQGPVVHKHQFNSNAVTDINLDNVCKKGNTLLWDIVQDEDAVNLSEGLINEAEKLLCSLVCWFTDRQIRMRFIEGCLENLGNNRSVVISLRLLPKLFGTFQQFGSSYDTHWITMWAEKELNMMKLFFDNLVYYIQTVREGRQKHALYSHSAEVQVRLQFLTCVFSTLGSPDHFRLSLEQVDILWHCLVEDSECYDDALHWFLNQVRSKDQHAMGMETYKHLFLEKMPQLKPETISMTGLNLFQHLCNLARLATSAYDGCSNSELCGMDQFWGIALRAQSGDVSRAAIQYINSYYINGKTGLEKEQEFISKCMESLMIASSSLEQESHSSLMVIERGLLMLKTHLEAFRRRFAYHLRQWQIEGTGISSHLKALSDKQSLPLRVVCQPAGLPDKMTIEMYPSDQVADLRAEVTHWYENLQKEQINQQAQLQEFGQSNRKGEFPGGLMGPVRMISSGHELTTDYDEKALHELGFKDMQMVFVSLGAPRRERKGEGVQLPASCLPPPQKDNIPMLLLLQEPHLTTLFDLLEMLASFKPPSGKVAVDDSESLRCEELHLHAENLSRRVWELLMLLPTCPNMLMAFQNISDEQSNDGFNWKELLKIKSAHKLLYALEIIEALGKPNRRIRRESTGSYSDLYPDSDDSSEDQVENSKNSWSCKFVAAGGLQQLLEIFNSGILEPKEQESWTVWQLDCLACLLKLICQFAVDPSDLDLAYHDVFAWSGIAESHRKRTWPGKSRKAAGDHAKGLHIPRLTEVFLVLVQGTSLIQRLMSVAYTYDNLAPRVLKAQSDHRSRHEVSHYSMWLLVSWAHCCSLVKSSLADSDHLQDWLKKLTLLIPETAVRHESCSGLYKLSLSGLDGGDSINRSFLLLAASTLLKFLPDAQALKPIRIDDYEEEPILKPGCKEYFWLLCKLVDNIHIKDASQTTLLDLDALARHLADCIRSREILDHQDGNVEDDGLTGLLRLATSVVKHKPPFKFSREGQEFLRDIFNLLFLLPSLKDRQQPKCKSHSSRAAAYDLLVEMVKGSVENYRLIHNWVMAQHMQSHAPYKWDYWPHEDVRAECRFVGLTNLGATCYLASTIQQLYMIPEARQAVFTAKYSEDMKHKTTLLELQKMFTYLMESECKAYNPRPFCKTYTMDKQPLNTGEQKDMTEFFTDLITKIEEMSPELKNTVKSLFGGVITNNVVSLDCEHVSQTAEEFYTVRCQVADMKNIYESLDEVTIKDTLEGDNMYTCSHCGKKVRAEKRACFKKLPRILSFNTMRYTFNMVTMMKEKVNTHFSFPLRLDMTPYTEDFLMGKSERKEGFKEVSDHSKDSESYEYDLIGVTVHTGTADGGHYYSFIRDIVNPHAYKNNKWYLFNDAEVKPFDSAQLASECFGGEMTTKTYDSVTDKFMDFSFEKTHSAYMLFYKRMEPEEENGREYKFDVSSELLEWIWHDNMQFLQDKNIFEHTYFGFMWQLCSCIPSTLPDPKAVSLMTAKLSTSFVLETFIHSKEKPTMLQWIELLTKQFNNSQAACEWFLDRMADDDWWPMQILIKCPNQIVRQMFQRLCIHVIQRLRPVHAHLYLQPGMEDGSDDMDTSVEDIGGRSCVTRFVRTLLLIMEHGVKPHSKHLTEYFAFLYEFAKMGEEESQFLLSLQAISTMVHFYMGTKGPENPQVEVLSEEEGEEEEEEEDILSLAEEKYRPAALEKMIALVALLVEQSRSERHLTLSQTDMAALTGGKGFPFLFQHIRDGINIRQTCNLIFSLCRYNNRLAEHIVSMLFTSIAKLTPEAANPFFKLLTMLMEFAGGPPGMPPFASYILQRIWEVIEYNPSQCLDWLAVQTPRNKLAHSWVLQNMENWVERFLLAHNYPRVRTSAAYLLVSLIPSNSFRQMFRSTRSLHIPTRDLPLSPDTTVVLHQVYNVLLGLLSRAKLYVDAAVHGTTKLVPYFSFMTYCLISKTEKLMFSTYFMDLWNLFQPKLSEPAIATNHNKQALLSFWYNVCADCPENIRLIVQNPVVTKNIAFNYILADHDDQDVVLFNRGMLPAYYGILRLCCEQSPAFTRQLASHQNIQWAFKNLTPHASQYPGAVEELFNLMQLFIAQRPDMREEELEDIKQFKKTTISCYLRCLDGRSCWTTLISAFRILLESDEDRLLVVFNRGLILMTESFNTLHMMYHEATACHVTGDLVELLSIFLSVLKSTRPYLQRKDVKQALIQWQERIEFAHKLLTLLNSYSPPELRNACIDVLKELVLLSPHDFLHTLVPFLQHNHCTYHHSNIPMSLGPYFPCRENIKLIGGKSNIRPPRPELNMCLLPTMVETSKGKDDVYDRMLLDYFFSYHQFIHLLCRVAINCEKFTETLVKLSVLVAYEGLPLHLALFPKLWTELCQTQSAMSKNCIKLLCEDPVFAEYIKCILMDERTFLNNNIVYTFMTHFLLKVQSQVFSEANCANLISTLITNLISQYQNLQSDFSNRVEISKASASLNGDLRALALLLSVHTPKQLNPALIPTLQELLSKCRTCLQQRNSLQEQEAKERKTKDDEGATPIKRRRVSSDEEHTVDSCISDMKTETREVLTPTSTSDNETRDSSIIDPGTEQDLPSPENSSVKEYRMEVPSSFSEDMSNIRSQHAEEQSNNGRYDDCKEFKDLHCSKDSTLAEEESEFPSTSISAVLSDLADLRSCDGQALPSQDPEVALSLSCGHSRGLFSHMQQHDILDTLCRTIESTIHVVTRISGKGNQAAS

CC1CCc2onc(CNC(=O)CCl)c2C1 (stereo not given)
inactive: [1] 0.0236 | [2] 0.0286 | [3] 0.0155 | [4] 0.358 | [5] 0.094
